22 compounds from PubChem BioAssay AID1224903 (Bradner/Qi Labs at DFCI, 2016) can be followed below.

The campaign covered roughly 66,000 compounds. About 720 (1.1%) were called active. No stated cut-off is given here; in the data, active means normalised signal below about 0.5; inactive means the rest, inconclusive results apart. For the sample, actives were picked, then their nearest neighbours and some compounds at random.

In this experiment the target is Chromobox protein homolog 7 (Homo sapiens) (UniProt O95931). Kind of experiment: blockers of CBX7 binding to H3K27me3 peptide – biochemical, AlphaScreen, primary screen (AID 1224903). As to conditions: AlphaScreen His6-CBX7 / biotin-H3K27me3 peptide binding, stronger effect = lower value; z-score: measured here: z-score of CBX7 signal. In general terms: Bead proximity is the source of the signal in Alpha formats.
Chain of Chromobox protein homolog 7 (Homo sapiens) (O95931 whole entry, looked up): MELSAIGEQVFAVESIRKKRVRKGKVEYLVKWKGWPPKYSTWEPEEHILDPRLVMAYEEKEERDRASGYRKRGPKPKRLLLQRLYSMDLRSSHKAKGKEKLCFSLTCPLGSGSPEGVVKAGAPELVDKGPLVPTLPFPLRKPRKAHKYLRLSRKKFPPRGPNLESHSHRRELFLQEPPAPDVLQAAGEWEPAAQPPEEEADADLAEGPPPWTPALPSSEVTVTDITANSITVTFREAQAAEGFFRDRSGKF
On to `CCN(C(=O)Cc1nc(N)n[nH]1)C1(C(=O)Nc2ccccc2)CCCCC1`, for which the normalised signal (fraction of DMSO) was 0.201 (active) and the z-score is -14.5.
The like results for `Cc1ccn2c(NC3CCCCC3)c(-c3cccs3)nc2c1` were, in that order, 0.819 (inactive) and -1.46.
On the same counts, the results for `CCc1ccc(-n2cnc3cc(C(=O)NC4CCCC4)ccc32)cc1` are 0.805 (inactive) and -3.38.
With `CCCCN(CC)CCCNC(=O)C1CCN(C(=O)c2cc3sccc3n2C)CC1`, the normalised signal (fraction of DMSO) was 0.959 (inactive) and the z-score is -0.744.
On the same counts, the results for `COCCN1Cc2cccc(C(=O)NC3CCCC3)c2C1=O` are 1.06 (inactive) and 0.062.
The like results for `CCOC(=O)C1CCCN(c2c(N3CC(C)CC(C)C3)c(=O)c2=O)C1` (centres undefined) were, in that order, 0.898 (inactive) and -2.3.
Regarding `Cn1cc(CC(=O)N2CCN(c3ccccn3)CC2)c2ccccc21`, the normalised signal (fraction of DMSO) was 0.973 (inactive) and the z-score is -0.31.
The like results for `CCOc1ccc(CNC(=O)C(C)N2C(=O)COc3ccc(C)cc32)cc1` (centres undefined) were, in that order, 0.421 (active) and -10.5.
On the same counts, the results for `CC1CCCCN1S(=O)(=O)c1ccc(C(=O)Nc2nnc(-c3cccs3)o2)cc1` (centres undefined) are 0.92 (inactive) and -1.8.
The like results for `CCN(CC)S(=O)(=O)c1ccc(C(=O)Nc2nnc(-c3cc(OC)cc(OC)c3)o2)cc1` were, in that order, 0.885 (inactive) and -1.93.
In the case of `COc1cccc(C2=NOC(C(=O)NCCc3ccccc3)C2)c1` (centres undefined), the normalised signal (fraction of DMSO) was 1.14 (inactive) and the z-score was found to be 1.85.
Take `Cn1c(C(=O)NCCCSC2CCCCC2)cc2sc(Cl)cc21`: the normalised signal (fraction of DMSO) was 1.03 (inactive) and the z-score is 0.498.
Regarding `Cc1ccc(-c2nc(Nc3ccccc3)sc2C)cc1`, the normalised signal (fraction of DMSO) was 0.99 (inactive) and the z-score was -0.257.
On the same counts, the results for `CC(C)c1ccc(OCC(O)Cn2cnc3ccccc32)cc1` (centres undefined) are 0.284 (active) and -13.5.
The like results for `Cc1ccc2c(c1)N(C(C)C(=O)NCc1ccc(F)cc1Cl)C(=O)CO2` (centres undefined) were, in that order, 0.512 (inactive) and -8.83.
The like results for `COCCN(CCOC)S(=O)(=O)c1ccc(C(=O)Nc2nnc(-c3cccs3)o2)cc1` were, in that order, 0.698 (inactive) and -6.83.
Consider `Nc1nonc1-c1noc(-c2c(F)cccc2F)n1`, for which the normalised signal (fraction of DMSO) was 1.09 (inactive) and the z-score is 0.864.
The like results for `Cc1cccc(C)c1Nc1c(-c2ccsc2)nc2cnccn12` were, in that order, 0.944 (inactive) and -0.669.
On the same counts, the results for `COc1ccc(N2CC(C(=O)Nc3ccc(C(C)C)cc3)CC2=O)cc1` (centres undefined) are 1.06 (inactive) and 0.0758.
On the same counts, the results for `CCCCN(CC)S(=O)(=O)c1ccc(C(=O)Nc2nnc(-c3ccc(Cl)s3)o2)cc1` are 1.03 (inactive) and 0.687.
`CCc1nc2ccc(C(=O)NCC(OC)OC)cc2nc1CC`: the normalised signal (fraction of DMSO) was 1.13 (inactive) and the z-score is 0.801.
On the same counts, the results for `Cc1nc2cc(C(=O)NCc3ccc(F)cc3)ccc2n1-c1cccc(F)c1` are 0.995 (inactive) and -0.21.
